Screens from PubChem BioAssay.
The sample as a whole holds a higher share of hits than the screen did.
KDM5B inhibitor = Primary screen for KDM5B Histone Demethylases FDH-coupled qHTS | KDM5B demethylase, FDH-coupled NADH fluorescence (FDH is formaldehyde dehydrogenase) | Potency, µM (top dose mostly 57.7 µM), hits mostly inhibitors | actives 2.6% (n = 220,000) | Lysine-specific demethylase 5B (Homo sapiens), Q9UGL1; active = well fitted inhibition curve with a large enough effect; note: 0% is about no effect; nearly all actives have a fitted effect of over 70% in size
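Coupled FDH/NAD⁺ fluorescence readout. KDM5BΔAP 200 nM final; compound titration, 10 min RT preincubation; substrate mix 12.5 µM H3K4me3, 25 µM 2-OG, 50 µM Fe(II), 100 µM ascorbate, 0.25 mM NAD⁺, 0.25 U/mL FDH; ΔRFU over 30 min.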
Active calls of the source: *. Potency is the fitted concentration of half-maximal effect.

For CCC1CN(C(=O)c2ccc3nc(-c4ccccc4)cn3c2)CCN1C(C)C (stereo not drawn) the results were KDM5B inhibitor 28.2µM*.
Cc1ccc(S(=O)(=O)NCc2c(C)nn(Cc3ccccc3)c2C)cc1 was read as KDM5B inhibitor inactive.
`O=C(Nc1ccc(F)cc1)C1=C(N2CCOCC2)c2ccccc2S1(=O)=O` gave KDM5B inhibitor inactive.
CCC[C@@H]1CN(C(=O)c2ccc(-c3ccc(C)o3)cc2)C[C@H]1NC(C)=O was read as KDM5B inhibitor 28.2µM*.
`COc1ccc(CNC(=O)c2cc3c(N4CCCC4)nc(C)cn3n2)cc1` gave KDM5B inhibitor inactive.
For COC(=O)c1cccc(OS(=O)(=O)c2ccc3oc(=O)ccc3c2)c1 the results were KDM5B inhibitor inactive.
COc1ccc(NC(=O)Cn2c(=O)c(CNc3ccccc3)cc3cc(OC)c(OC)cc32)cc1 was read as KDM5B inhibitor inactive.
For Cc1nnc(NC(=O)c2cc(-c3ccncc3)nc3ccccc23)s1 the results were KDM5B inhibitor inactive.
`COc1ccccc1Nc1nc(-c2ccc(CNC(C)=O)cc2)cs1` gave KDM5B inhibitor inactive.
Screening CCc1noc(CN(CC)C(=O)c2cc(-c3ccccc3)nn2C)n1 returned KDM5B inhibitor inactive.
Cc1ccc(CC(=O)N(CC#N)C2CC2)s1 was read as KDM5B inhibitor inactive.
Screening CSc1ccccc1-c1nc(C2CCOC2)no1 (stereo not drawn) returned KDM5B inhibitor 28.2µM*.
Screening O=C1CO[C@H]2CN(c3ncccn3)C[C@H]2N1Cc1ccncc1 returned KDM5B inhibitor 39.8µM*.
CCCCN(Cc1ccccc1)c1ccc(NS(=O)(=O)c2cccc(F)c2)cc1C(=O)O was read as KDM5B inhibitor inactive.
O=C(Nc1ccccc1C(F)(F)F)Nc1c(N2CCCC2)c2ccccc2oc1=O was read as KDM5B inhibitor inactive.
For COCc1ccc(CNC(=O)c2cccc(C#N)c2)cc1 the results were KDM5B inhibitor inactive.
Screening COc1ccccc1C(=O)Nc1c(-c2ccccc2)nc2ccccn12 returned KDM5B inhibitor inactive.
`Cc1ccc(-n2nnc(C(=O)NC(C)C)c2C)cc1Cl` gave KDM5B inhibitor inactive.
For O=C(NC1CCc2nn(CC3CC3)c(=O)n2CC1)c1n[nH]c2ccccc12 (stereo not drawn) the results were KDM5B inhibitor 28.2µM*.
`O=C(c1nc(-c2ccccc2)c2ccccn12)N1CCOCC1` gave KDM5B inhibitor 39.8µM*.
COC[C@@H]1CN(c2ncccn2)C[C@H]1C(=O)NCC(F)(F)F was read as KDM5B inhibitor 20µM*.
For CC(=O)N1Cc2ccccc2OC2(CCN(C(=O)c3ccc4[nH]ccc4c3)CC2)C1 the results were KDM5B inhibitor inactive.
Cc1c(NC(=O)C2CCN(S(=O)(=O)Cc3ccc(F)cc3)CC2)c(=O)n(-c2ccccc2)n1C was read as KDM5B inhibitor inactive.
`CC1(C)[C@H]2CC[C@@H](CN[S+](=O)([O-])c3ccccc3)[C@@H]1C2` gave KDM5B inhibitor inactive.
For O=C(c1cn2ccsc2n1)N1CC[C@@H](c2ccc3c(c2)OCO3)[C@H](O)C1 the results were KDM5B inhibitor inactive.
For Cc1cccc(N2CCN(C(=O)CN3CC4(CCCCC4)CC3=O)CC2)n1 the results were KDM5B inhibitor 31.6µM*.
Screening COc1cc(/C=N/O)cc(Br)c1O returned KDM5B inhibitor inactive.
For CCOc1ccc2c(n1)CCN(C(=O)C1CCOCC1)C2 the results were KDM5B inhibitor inactive.
For N#CCSc1ccccc1C(=O)NC1CC1 the results were KDM5B inhibitor inactive.
Screening O=C(NC1CCNCC1)c1cc(C2CC2)nc2onc(C3CCNC3)c12 (stereo not drawn) returned KDM5B inhibitor 79.4µM*.
`COCCN(C)C[C@@H]1CN(C(=O)c2ccc(-c3ccc(C)o3)cc2)C[C@@H]1CO` gave KDM5B inhibitor inactive.
Screening CNCCN1C(=O)CC[C@H]2CN(C(=O)c3ccc(Cl)cn3)CC[C@H]21 returned KDM5B inhibitor inactive.
`COc1ccc(C(=O)N2CCn3c(nnc3C3CCNCC3)C2)cc1` gave KDM5B inhibitor inactive.
Screening COC(=O)C1=C(C)N(c2cccc(C)c2)C(=S)NC1c1ccc(-n2ccnc2)cc1 (stereo not drawn) returned KDM5B inhibitor inactive.
For Cc1ccc2cc(CSc3nnc(C(F)(F)F)n3C)c(Cl)nc2c1C the results were KDM5B inhibitor inactive.
Screening Cc1ccc(C(=O)NC2CCc3nnc(C4CC4)n3CC2)c(=O)[nH]1 (stereo not drawn) returned KDM5B inhibitor 31.6µM*.
`COc1cc(OC)c(C(=O)OCc2ccccc2Br)cc1OC` gave KDM5B inhibitor inactive.
For O=C(CSc1nnc2ccc(-c3ccncc3)nn12)N1CCCc2ccccc21 the results were KDM5B inhibitor inactive.
Screening CCOc1ccc(-c2cc3c(=O)n(CC(=O)NCc4ccc(Cl)cc4)ccn3n2)cc1 returned KDM5B inhibitor inactive.
`O=C(NCCc1cccnc1)c1ccc(F)cc1F` gave KDM5B inhibitor inactive.
COc1nccnc1NC1CCN(C(=O)Cc2c(C)noc2C)CC1 was read as KDM5B inhibitor 31.6µM*.
`CCCNC(=O)c1c(C)oc2ccn(Cc3ccc(F)cc3)c(=O)c12` gave KDM5B inhibitor inactive.
CC(C)c1nccn1CCCNC(=O)c1ccc(-c2ccccc2F)nc1 was read as KDM5B inhibitor inactive.
For CN1CCN(C(=O)CCC[C@@H]2[C@H]3CCCN4CCC[C@@H](CN2C(=O)c2cccnc2)[C@@H]34)CC1 the results were KDM5B inhibitor inactive.
For CCC(C)NC(=O)Cn1ncc2c([nH]c3ccc(C)cc32)c1=O (stereo not drawn) the results were KDM5B inhibitor inactive.
For CCCNC(N)=S the results were KDM5B inhibitor inactive.
Screening O=S(=O)(c1ccc(C(F)(F)F)cc1)N1CCCN(c2ccc(C(F)(F)F)cn2)CC1 returned KDM5B inhibitor inactive.
For CSc1ncc(C(=O)N2CCC(c3nccn3CCN(C)C)CC2)cn1 the results were KDM5B inhibitor inactive.
O=c1oc2ccc([N+](=O)[O-])cc2cc1-c1csc(Nc2ccccc2)n1 was read as KDM5B inhibitor inactive.
Screening NC(=O)c1ccsc1NC(=O)COC(=O)c1ccc(Br)cc1 returned KDM5B inhibitor inactive.
CCN(Cc1ccccc1)c1ccc(/C=N/NS(=O)(=O)c2cc(C)ccc2C)cc1 was read as KDM5B inhibitor inactive.
CCc1ccc2c(CSc3nncn3C(C)C)cc(=O)oc2c1 was read as KDM5B inhibitor inactive.
Screening Cc1nn(-c2ccc(F)cc2)c(Oc2ccccc2F)c1CCC(=O)NCC(C)C returned KDM5B inhibitor inactive.
Cc1nn2c(c1-c1cccnc1N1CCOCC1)N(CC1CC1)CCC2 was read as KDM5B inhibitor 35.5µM*.
For OCCNC(=S)Nc1ccc(F)cc1 the results were KDM5B inhibitor inactive.
COCCNC(=O)c1cc(C2CC2)nc2c1c(C1CCCN1)nn2-c1ccccc1 (stereo not drawn) was read as KDM5B inhibitor inactive.
For Fc1ccc(NCc2ccc(Br)cc2)c(F)c1 the results were KDM5B inhibitor inactive.
Screening CC1C(=O)CCN(CCCO)C1C (stereo not drawn) returned KDM5B inhibitor inactive.
